Source: paper PMC5540273 (PLoS ONE, 2017)

Key:
Details in all cases: concentration: 1 μM, replicates: in singlicate; n = 1
[1] = system: CDK4-cyclinD1
[2] = system: CDK4-cyclinD3
[3] = system: CDK4
[4] = system: CDK5
[5] = system: CDK7
[6] = system: CDK8
[7] = system: CDK9
[8] = system: CDKL1
[9] = system: CDKL2
[10] = system: CDKL3
[11] = system: CDKL5
[12] = system: CHEK1
[13] = system: CHEK2
[14] = system: CIT
[15] = system: CLK1
[16] = system: CLK2
[17] = system: CLK3
[18] = system: CLK4
[19] = system: CSF1R-autoinhibited
[20] = system: CSF1R
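Note: KINOMEscan kinase panel screen.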

Compound	%Inh [1] [%]	%Inh [2] [%]	%Inh [3] [%]	%Inh [4] [%]	%Inh [5] [%]	%Inh [6] [%]	%Inh [7] [%]	%Inh [8] [%]	%Inh [9] [%]	%Inh [10] [%]	%Inh [11] [%]	%Inh [12] [%]	%Inh [13] [%]	%Inh [14] [%]	%Inh [15] [%]	%Inh [16] [%]	%Inh [17] [%]	%Inh [18] [%]	%Inh [19] [%]	%Inh [20] [%]
Cc1cccc2c(-c3ccncn3)c(-c3ccc(F)cc3)nn12 [GW515532]	0	0	0	0	0	10	0	0	13	0	0	5	0	82	99.9	0	100	22	0	0
Cl.Cl.Cl.N#Cc1ccc(CCNc2nccc(-c3cccc(CN4CCNCC4)c3)n2)cc1 [GSK2137462]	0	24	0	0	69	0	22	2	6	0	0	0	0	82	17	23	0	15	0	8
Cc1ccc(-c2nc(Nc3ccncc3)c3ccccc3n2)s1 [GSK189015]	0	0	0	100	0	3	5	0	0	0	14	22	0	42	35	0	0	28	0	4
Cc1c(Cn2c3ccccc3n3c(=O)cc(N4CCOCC4)nc23)cccc1C(F)(F)F [GSK2306394]	0	0	0	0	0	0	100	0	16	0	0	12	0	30	18	11	0	20	0	0
O=C1NC(=O)C(c2ccc(Cl)cc2)=C1Nc1ccc(O)cc1 [SB-340867]	0	0	0	0	0	11	0	12	41	0	0	0	0	0	51	65	0	29	0	0
